Rows were chosen to be rich in hits. Some 11% of all compounds tested hit in one or more screens of this group.
HP1b chromo inh – inhibitors of HP1-beta chromodomain binding to methylated histone tails; Potency, µM (series often up to 114 µM), without a hit: at the highest dose activity change, negative = inhibition, usual class: inhibitors; AlphaScreen HP1-beta / biotin-H3K9me3 peptide binding; P83916; 0.56% of 390,000 active; note: nearly all actives have a fitted effect of over 70% in size
Target sequence (P83916 whole entry, looked up): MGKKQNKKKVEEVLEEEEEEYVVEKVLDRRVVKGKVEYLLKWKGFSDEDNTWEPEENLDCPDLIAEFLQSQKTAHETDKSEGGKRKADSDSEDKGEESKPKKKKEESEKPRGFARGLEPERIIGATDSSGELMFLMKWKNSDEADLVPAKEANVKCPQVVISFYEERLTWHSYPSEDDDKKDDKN
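HP1-beta protein (50 nM final) preincubated 30 min at room temperature with biotinylated H3(1-18)K9me3 peptide (50 nM) in PBS pH 7.4, 0.01% Tween-20, then compound added for 30 min. AlphaScreen streptavidin donor/nickel chelate acceptor beads (10 ug/mL final), 30 min dark, luminescence read.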
JMJD2A Tudor inh – inhibitors of human JMJD2A Tudor domain; O75164; AlphaScreen JMJD2A-Tudor / H3K4me3 peptide binding; Potency, µM (series often up to 114 µM), without a hit: top-dose activity change, negative = inhibition, usual class: inhibitors; 4.4% of 390,000 active; AID 504339; note: % is set by controls: 0 for no effect and ±100 for the full control effect; nearly all actives have a fitted effect of over 50% in size
G9a inh – inhibitors of human histone lysine methyltransferase G9a; Q96KQ7; G9a H3K9 monomethylation, AlphaScreen, 2 h; Potency, µM (top dose mostly 102 µM), for the others: at the top dose activity, negative = inhibition, usual class: inhibitors; 8.8% of 350,000 active; note: % is set by controls: 0 for no effect and ±100 for the full control effect; nearly all actives have a fitted effect of over 75% in size
Target sequence (Q96KQ7 913-1193 limits assumed): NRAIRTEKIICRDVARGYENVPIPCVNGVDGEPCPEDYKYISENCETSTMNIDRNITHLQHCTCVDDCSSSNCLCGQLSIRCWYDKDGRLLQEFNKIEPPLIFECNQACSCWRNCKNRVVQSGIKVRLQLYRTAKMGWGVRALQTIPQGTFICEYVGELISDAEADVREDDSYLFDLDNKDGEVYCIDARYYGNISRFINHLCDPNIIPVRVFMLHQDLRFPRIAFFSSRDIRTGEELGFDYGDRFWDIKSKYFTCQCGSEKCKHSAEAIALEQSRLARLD
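AlphaScreen read-out: biotin-H3K9 peptide (500 nM) methylation by 20 nM enzyme with 20 uM SAM, 2 h at room temperature after 15 min compound preincubation; anti-monomethyl H3K9 antibody plus donor/acceptor beads, 10 min dark.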
L3MBTL1 inh – blocks human L3MBTL1. Q9Y468. AlphaScreen L3MBTL1–H3K9me1 peptide binding. Potency, µM (top dose mostly 57.1 µM), inactives show at the top dose activity, negative = inhibition, most hits filed as inhibitors. 0.66% of 230,000 active; note: % is set by controls: 0 for no effect and ±100 for the full control effect; nearly all actives have a fitted effect of over 60% in size
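Read-out is AlphaScreen signal from streptavidin donor and nickel chelate acceptor beads (10 ug/mL final each) bridging L3MBTL1 (50 nM) and biotinylated K9-monomethylated H3(1-15) peptide (75 nM), after 30 min compound exposure at room temperature.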
BAZ2B inh – blocks human BAZ2B; Q9UIF8; AlphaScreen BAZ2B-H3K14Ac peptide displacement; Potency, µM (highest dose often 114 µM), for the others: at the highest dose activity change, negative = inhibition, most hits filed as inhibitors; 4.4% of 360,000 active; AID 504333; note: % is set by controls: 0 for no effect and ±100 for the full control effect; nearly all actives have a fitted effect of over 60% in size
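AlphaScreen displacement of biotin-H3(5-23)K14Ac peptide (50 nM final) from BAZ2B (50 nM final) in PBS pH 7.4, 0.01% Tween-20; complex preformed 30 min RT, then compounds (top 110 uM) 30 min RT, beads 20 min dark.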
Numbers without * were called inactive; ? = inconclusive; . = no result given; ! = not confirmed by another sample; [ ] = another dose, or the depositor's remark. Calls come from the whole dose curve; as a rule, active = well fitted inhibition curve with a large enough effect; inconclusive = small, poorly fitted or top-dose-only effect; inactive = no such curve, though single readings can be large or run the other way. Potency is the fitted concentration of half-maximal effect.

SMILES	HP1b chromo inh	JMJD2A Tudor inh	G9a inh	L3MBTL1 inh	BAZ2B inh
S=c1[nH]c2cnccc2n1Cc1ccccc1	11%	18µM*	7.1µM*	.	-18%
CC(=O)c1cccc(OCC(O)CN2CCN(C(=O)c3ccco3)CC2)c1 (centres undefined)	?	1.4µM*	?	.	71µM*
Cc1cc(C)cc(N2CC(c3nc(-c4ccccc4C)no3)CC2=O)c1 (centres undefined)	76%	23%	25%[59 µM]	.	5%
Cc1ccc(N=c2c([N+](=O)[O-])nn(-c3ccc4c(c3)OCCO4)n2O)c(Cl)c1	.	.	45µM*	-7%	-27%
O=C1c2oc3ccc(Cl)cc3c(=O)c2C(c2ccccn2)N1CCCN1CCOCC1 (centres undefined)	25%	-35%	20µM*	-5%	?
CC(=O)Nc1nc(-c2ccc3c(c2)CCN3C(=O)C2CC2)c(C)s1	1%	-13%	?	.	-29%
O=C(c1cccs1)[C@@H]1[C@@H]2C(=O)N(Cc3ccc4c(c3)OCO4)C(=O)[C@@H]2C2c3ccccc3C=CN21 (some centres undefined)	.	.	?	-4%	-34%
COc1ccc(N2C(=O)CC(N3CCN(Cc4ccc5c(c4)OCO5)CC3)C2=O)cc1 (centres undefined)	35%	-19%	40µM*	-16%	-2%
CC(C)NS(=O)(=O)c1ccc2nc(NC(=O)c3cncc(Br)c3)sc2c1	17%[57 µM]	-29%	?	.	0%
Cc1cc(=O)c2c(O)c3c(O)cc(O)c4c5c(O)cc(O)c6c(O)c7c(=O)cc(C)c8c1c2c(c34)c(c65)c78	.	.	8.9µM*	.	.
CCCOc1cccc(C2C(C(=O)c3cccs3)=C(O)C(=O)N2CCN2CCOCC2)c1 (centres undefined)	24%	-1%	79µM*	.	?
COc1ccccc1NC(=O)c1cc2ccc(O)cc2o/c1=N\O	52%	?	?	-3%	-10%
COc1ccc(OC)c(CNc2ccc3c(c2)nc(C)n3C)c1	-10%	-36%	35µM*	.	-36%
Cc1oc(-c2ccc(Cl)cc2)cc1C(=O)O	8%	-18%	.	.	-12%
O=[N+]([O-])c1nn(-c2ccc3c(c2)OCCO3)n(O)c1=NC1CCCC1	3%	-19%	-48%	.	-9%
O=C(NNc1ccccc1)c1sc2ccccc2c1Cl	16%	-29%	.	.	.
O=C(/C=C/c1ccccc1Cl)NC1CCS(=O)(=O)C1 (centres undefined)	-18%	5µM*	6%	1%	0%
COc1cc(NC(=O)CNC(c2ccccc2)c2ccccc2)cc(OC)c1OC	7%	-17%	19%	.	-12%
CCn1c(O)c(C=Nc2ccccc2)sc1=S	42%	-11%	?	.	6%
COc1cccc(CNc2ccc([N+](=O)[O-])cc2C)c1	27%	-29%	.	-18%	-29%
CCc1n(CC(O)COCC2CC=CCC2)c2ccccc2[n+]1C (centres undefined)	-16%	?	50µM*	-2%	-22%
Cc1ccc(CNC(=O)Cn2c(=O)n(-c3ccc(C)c(F)c3)c(=O)c3sc4ccccc4c32)cc1	26%	-12%	-27%[59 µM]	.	?
Cc1ccc(C)c(-n2c(-c3cccnc3)n[nH]c2=S)c1	8%	22µM*	32µM*	4%	?
CSc1nc(SCCO)c2sc3nc(-c4ccco4)c4c(c3c2n1)CC(C)(C)OC4	15%	?	?	-93%	32µM*
O=c1ccc(NS(=O)(=O)c2ccccc2Cl)cn1Cc1ccc(Cl)c(Cl)c1	17%	-25%	28µM*	-8%	56µM*
SMILES	HP1b chromo inh	JMJD2A Tudor inh	G9a inh	L3MBTL1 inh	BAZ2B inh
COc1ccc(-c2c(C3C4C=CCCC4(C)C(=O)N3Cc3ccccc3)ccc3ccccc23)cc1OC (centres undefined)	22%	?	.	.	.
O=S(=O)(c1ccc(Cl)cc1)c1cnc2ccccc2n1	28%	-29%	-1%	3%	-17%
CCOCCCn1c(SCC(=O)Nc2cc(C)ccc2C)nc2c(oc3ccccc32)c1=O	26%	-8%	-3%[59 µM]	.	2%
COc1ccc(-c2ccc(CCC(=O)O)o2)cc1	-25%	79µM*	28µM*	-9%	-30%
Cc1c(Cc2ccc3c(c2)OCO3)sc(NC(=O)C2CC2)c1C(N)=O	-23%	?	3.5µM*	.	-33%
COc1ccc(OC)c(CN2CCN(S(=O)(=O)c3ccccc3)CC2)c1	?	20µM*	-28%[59 µM]	.	?
O=C(NC(Nc1nc2ccc([N+](=O)[O-])cc2s1)(C(F)(F)F)C(F)(F)F)c1ccccc1Cl	3%	?	79µM*	-6%	-38%
CC(C)n1c(=O)c2c(O)cc(=O)oc2c2ccccc21	2%	50µM*	-9%[0.0925 µM]	-13%	-2%
COC(=O)C1=C(O)/C(=C/c2cccc(OC)c2O)N=C1C	9%[57 µM]	0%	?	-6%	-25%
COc1ccc(-n2nnnc2C2CCN(S(=O)(=O)c3ccc(C)cc3)CC2)cc1	61%	-8%	2%[59 µM]	.	-1%
Cc1ccc(C)c(C(=O)COC(=O)Cn2c(C)csc2=O)c1	17%	-8%	79µM*	.	-9%
Cc1nc2cc(N)ccc2n1-c1ccccc1	?	35µM*	?	-16%	-31%
COc1cccc(NC(=O)CN(C)CC(=O)Nc2ccc(Cl)cc2[N+](=O)[O-])c1	?	?	40µM*	-10%	50µM*
COc1cccc(C(=O)NCCCNC(=O)c2cccnc2)c1	-15%	-21%	-1%	.	2%
Cc1cccc(Nc2nnc(SCC(=O)Nc3cccc(S(=O)(=O)N4CCCCC4)c3)s2)c1	-8%	?	3.5µM*	-6%	-37%
Cc1ccc(C)c(NC(=O)CN2C(=O)c3cccc4cccc2c34)c1	9%	-8%	-4%[59 µM]	.	-27%
COc1cccc(C2=NOC(C(=O)N3CCc4ccccc4C3)C2)c1 (centres undefined)	36%	-12%	7.9µM*	18%	11%
COc1cccc(C2c3c(ncn(-c4ccccc4C#N)c3=N)Oc3ccc4ccccc4c32)c1 (centres undefined)	.	56µM*	.	.	.
CCOc1ccc(/C=C2\SC(=S)N(CCC(=O)Nc3ccccc3C(=O)O)C2=O)cc1	2%	-24%	35µM*	.	?
COc1ccc(C(CNC(=O)c2ccc(-c3ccccc3Cl)o2)N2CCOCC2)cc1 (centres undefined)	-9%	-35%	45µM*	-17%	?
COc1ccc(C(=O)NCCn2cc(SCc3cc(C)ccc3C)c3ccccc32)cc1	14%	-29%	13%[59 µM]	.	?
CCOC(=O)Cc1ccc(NC(=O)N(Cc2ccc(CC)cc2)Cc2cn[nH]c2-c2ccc(OC)cc2)cc1	65%	20%	2%[59 µM]	.	0%
Cc1ccc(CSC2=Nc3ccccc3C3=NC(CCC(=O)NCCc4ccccc4)C(=O)N23)cc1 (centres undefined)	28%	-18%	?	.	-8%
COc1ccc(N2CCN(S(=O)(=O)c3ccc(OC)cc3)CC2)cc1	?	?	25µM*	-3%	?
CCN(CC)c1ccc(/C=C2\C(=O)c3ccc(C(=O)O)cc3C2=O)cc1	40µM*	45µM*	11µM*	?	14µM*
CN(C)c1ccc(C=c2c3ccccc3n3c2c2ccccc2[n+]3C)cc1	13µM*	16µM*	.	.	.

Source: PubChem (National Center for Advancing Translational Sciences (NCATS))
